Measured values from PubChem BioAssay AID777 (Sanford-Burnham Center for Chemical Genomics, 2007).
In all, about 96,000 compounds went through this assay and about 19,000 (20%) were called active.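 Rule for the calls: active = blocking of liver enzyme CYP2C9 beyond about 50% at 5 µM (limit read from the data); inactive = the rest.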 Not all results are given here.

molecular target: Cytochrome P450 2C9 (Homo sapiens) (UniProt P11712); assay: blockers of cytochrome P450 2C9 activity – biochemical, luminescence, ADME assay, primary screen (AID 777); conditions: CYP2C9 Supersomes, luciferin-H conversion, at 5 µM, stronger effect = higher value
Sequence (P11712 whole entry, looked up): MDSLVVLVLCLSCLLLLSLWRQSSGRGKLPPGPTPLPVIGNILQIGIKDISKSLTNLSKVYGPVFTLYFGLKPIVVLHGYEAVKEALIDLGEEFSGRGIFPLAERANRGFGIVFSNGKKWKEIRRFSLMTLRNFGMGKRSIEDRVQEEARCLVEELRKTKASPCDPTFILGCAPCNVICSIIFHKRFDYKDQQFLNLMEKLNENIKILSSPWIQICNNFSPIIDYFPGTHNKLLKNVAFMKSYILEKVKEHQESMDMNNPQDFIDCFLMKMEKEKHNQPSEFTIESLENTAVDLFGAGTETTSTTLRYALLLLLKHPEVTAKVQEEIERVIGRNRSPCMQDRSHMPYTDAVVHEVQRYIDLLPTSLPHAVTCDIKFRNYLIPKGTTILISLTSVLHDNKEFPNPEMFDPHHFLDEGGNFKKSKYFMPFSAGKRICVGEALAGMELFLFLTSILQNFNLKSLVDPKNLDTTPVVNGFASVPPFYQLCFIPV

inhibition, inactive:
COC(=O)c1sccc1-n1cccc1C(=O)C(=O)N1CCCCC1 7.3%
CC(=O)NC(C)(C)C1CC=C(C)/C(=N\O)C1 (configuration not stated) -8.6%
Cc1ccc2[nH]c(=O)c(CN(CCCN(C)C)C(=O)Nc3cccc(Cl)c3)cc2c1 1.4%
O=C(COC(=O)C12CC3CC(CC(C3)C1)C2)NCc1ccco1 35.4%
O=C(CC1NCCNC1=O)Nc1ccc(Oc2ccccc2)cc1 (configuration not stated) 1.6%
Cn1c(C(=O)NCCCN2CCCCC2)cc2sccc21 6.6%
O=C(Nc1ccccc1)OCc1cc(-c2ccc(Cl)cc2)on1 16.9%
Cc1ccccc1N/N=C/c1ccc(N2CCOCC2)cc1 -0.6%
Cc1cccc(C(=O)Nc2ccc(CC(=O)O)cc2)c1 -10.9%
CCCC1C(c2ccccc2)C(C#N)(C#N)C2(C#N)CC1(N)NC2=O (configuration not stated) 4.8%
O=C(Nc1ccc2nc3n(c(=O)c2c1)CCCCC3)c1ccccc1Cl 41.7%
Cc1cc(N/C=C\C(=O)c2ccc(Cl)c(Cl)c2)no1 7.8%
CSc1cc(C)n(-c2ccccc2C)c(=S)c1C(C)=O 14.1%
c1ccc2c(-c3nn4nnnc4c4ccccc34)cccc2c1 13.8%
CC(=O)N1CCN(c2ccc(NCc3ccc(C(C)C)cc3)cc2)CC1 37%
CCOCCCN1C(=O)CN(C2CCCCC2)C(=O)C1c1ccc(OCC)c(OC)c1 (configuration not stated) 15.3%
CSCCC(NC(=O)C1CCC(C)CC1)C(=O)NCc1ccco1 (configuration not stated) 10.7%
Cc1ccc(S(=O)(=O)N2CCN(S(=O)(=O)N3CCOCC3)CC2)cc1 -55.7%
O=C(NCc1cccs1)C1CCN(S(=O)(=O)c2ccc3c(c2)OCCO3)CC1 -174%
Cc1cc(=O)[nH]c(SCC(=O)N2c3ccccc3CC2C)n1 (configuration not stated) 8%
CCOC(=O)N1CCN(c2c(NCCCN3CCCC(C)C3)c(=O)c2=O)CC1 (configuration not stated) 18.1%
Cc1ccc(O)c(NC(=O)COc2cc(C)ccc2C)c1 -59.4%
Cc1ccccc1N1CC(c2nc3ccccc3[nH]2)CC1=O (configuration not stated) 29.8%
COc1ccc(C2=NOC3(CC(=O)N(c4ccc(Cl)cc4)C3=O)C2)c(OC)c1 (configuration not stated) 23%
CCn1nc(NC(=O)c2ccco2)c2cc3ccc(C)cc3nc21 19.8%
O=C(COC(=O)c1ccccc1SCC(=O)NC1CCCCC1)NC1CCCCC1 12.1%
CCOC(=O)CN(C)Cc1c[nH]c2ccccc12 1.3%
O=C(Cn1cc(-c2nnnn2-c2ccc(Cl)cc2)c(=O)c2ccccc21)c1ccccc1 -11.4%
CC(C)C(=O)N1CCN(CCN=CC2=C(O)CC(c3ccco3)CC2=O)CC1 (configuration not stated) -7.6%
COc1ccc(NS(=O)(=O)c2ccc(NC(=O)C(C)(C(F)(F)F)C(F)(F)F)cc2)nn1 12.4%
Cn1c(=O)[nH]c(=O)c2c1nc(N1CCN(CCO)CC1)n2CCSc1nc2ccccc2s1 -5.4%
O=C(Cc1cccc2ccccc12)Nc1ccc2oc(-c3ccccc3)nc2c1 20.1%
Cc1cc(-c2ccccc2)nc(N2CCC(C(=O)NC34CC5CC(CC(C5)C3)C4)CC2)n1 11.4%
CCCC(C)C(=O)Nc1ccc(NC(C)=O)cc1 (configuration not stated) 9.5%
CCc1c(C)c2c(C)[nH]nc2oc1=O -66%
C=CCOc1c2ccc(C(=O)N(CC)c3ccc(OC)cc3)cc2nn1C 47.3%
CN(CC(=O)NC1CCCCC1)S(=O)(=O)c1ccc(Br)s1 -17.7%
C=CCNC(=O)c1ccc(C)c(Br)c1 -17.9%
CSc1nc(N(C)NC(=O)c2cccc(C)c2)c2ccccc2n1 -0.3%
Brc1cccc(-c2nnc3n2CCC3)c1 -21.9%
COc1ccc(OCC(=O)NCCc2ccc(S(N)(=O)=O)cc2)cc1 41.9%
CC(C)c1nc(-c2ccccn2)no1 3.9%
O=C(c1ccco1)N(Cc1nc2ccccc2c(=O)[nH]1)C1CCCC1 -20.5%
CCN1CCCC1CNc1ncnc2c1[nH]c1ccc(F)cc12 (configuration not stated) 2.6%
O=C(NCCc1ccccn1)c1ccc(COc2ccccc2)o1 13.4%
CCC(=O)c1cc2c(cc1NC(=O)c1cccs1)OCCO2 -7%
COc1ccc(NC(=O)Cn2nnc(C(=O)NCCc3ccc(OC)c(OC)c3)c2N)cc1 35.6%
O=C(NCCCN1CCN(Cc2ccccc2)CC1)C1CCN(S(=O)(=O)N2CCCC2)CC1 1.8%
Cc1ccccc1Nc1nnc(C)c(=O)[nH]1 2.7%
CC(C)CC[n+]1ccn(C2=C([O-])c3ccccc3C(=O)/C2=N\S(=O)(=O)c2ccccc2)c1 40.4%
O=C(CSc1nnc(-c2cccs2)n1Cc1ccccc1)N1CCc2ccccc2C1 48%
O=S(=O)(c1ccc2ccccc2c1)N1CCN(S(=O)(=O)N2CCOCC2)CC1 -53.6%
CCOC(=O)C1CCCN(C(=O)c2sc3nc(C)nc(N4CCOCC4)c3c2C)C1 (configuration not stated) 23.1%
CC(C)=C1SC(N2CCN(c3cccc(C)c3)CC2)=NC1=O -36.8%
NC(=O)CSC1=Nc2ccccc2C2=NC(CCC(=O)NCc3ccc(F)cc3)C(=O)N12 (configuration not stated) 16.8%
O=c1cc(CSc2ccccn2)nc(N2CCN(c3ccccc3)CC2)[nH]1 3.6%
Cc1cccc(N2CCN(Cc3c(C)n(C)n(-c4ccccc4)c3=O)CC2)c1C -16.5%
O=C(Nc1ccon1)c1sc2ccccc2c1Cl -23.1%
COc1ccc(Oc2coc3cc(OC(=O)c4cncc(Br)c4)ccc3c2=O)cc1 -54.5%
COc1ccc(C(CNC(=O)c2cccnc2SC)N2CCOCC2)cc1 (configuration not stated) 6.9%
N#Cc1c(N)nc2c3c(sc(=N)c2c1N)NC(=O)CC3c1ccccc1Cl (configuration not stated) 8.6%
CCOc1ccc2c(c1)cc(CN(C(=O)CC)C1CCCCC1)c1nnnn12 35.6%
Cc1ccccc1/[N+]([O-])=C/c1ccncc1 12.4%
FC(F)(F)c1nc2ccccc2nc1N/N=C/c1ccc(Cl)cc1 21.3%
CCOc1ccc2[nH]c(=O)c(CN(CCCO)C(C)=O)cc2c1 -9.6%
COc1ccc(-c2noc(-c3ccc(C)cc3)n2)cc1 -13.8%
O=C(COc1ccc(Cl)cc1)N1CCN(S(=O)(=O)c2ccc(Cl)cc2)CC1 0.1%
O=C(NC(c1ccccc1)c1ccccc1)N1CCN(CCO)CC1 4%
Cn1c(=O)c(=O)n(C)c2cc(S(=O)(=O)NCCc3ccccc3)ccc21 23.4%
CCN(CC)C(=O)CCC(=O)Nc1ccc(C(=O)OC)cc1 8.6%
O=C(COc1cc(Cl)c(Cl)cc1Cl)NC(=O)NC1CCCC1 -13%
O=C1C2(c3ccccc3)CN(CCCO)CC1(c1ccccc1)CN(CCCO)C2 7.8%
CCN1CCCC1CNC(=O)Cn1cnc2ccc(S(=O)(=O)N3CCC(C)CC3)cc2c1=O (configuration not stated) 7.3%
CCOc1cc(/C=N/O)cc(Br)c1OC 17.9%
O=C(O)c1cccc2c1C(=O)N(C1CCCCC1)C2 -13.9%
CCOc1ccccc1NC(=O)C1CCN(S(=O)(=O)c2c(C)nn(C)c2C)CC1 -30.6%
C=CCN1C(=O)C(Cc2cccc(Cl)c2)S/C1=N/N=C/c1ccco1 (configuration not stated) -2.7%
COc1ccccc1Cc1nc(-c2ccc(C)cc2)no1 7.1%
COC(=O)c1sc2ncccc2c1OCc1ccc(Cl)cc1Cl 9.3%
CC1CCc2c(c3ccccc3[nH]c2=O)O1 (configuration not stated) 35%
COc1ccc(OCc2ccc(-c3nc4ccccc4c(=O)n3N)o2)cc1 45.5%
COCC(=O)Nc1ccc(Br)cc1 -12.9%

inhibition, active:
O=C(Nc1ccccc1F)c1cc(S(=O)(=O)N2CCCCC2)cs1 75.6%
CS(=O)(=O)Nc1cccc(C2=NN(S(=O)(=O)c3ccccc3)C(c3cccs3)C2)c1 (configuration not stated) 89.1%
Cc1ccc(S(=O)(=O)N2CCC(C(=O)OCC(=O)N3CC(=O)Nc4ccccc43)CC2)cc1 54.7%
O=C(Nc1nnc(SCc2ccc(Cl)cc2Cl)s1)C1COc2ccccc2O1 (configuration not stated) 67.2%
CC1=C(C)CC2C(=O)N(c3cccc4ccccc34)C(=O)C2C1 (configuration not stated) 72.9%
Cc1ccccc1-c1nnc(SCC(=O)NCc2ccc3c(c2)OCO3)n1C 88.6%
CCOc1ccc(NC(=O)CN(C)CC(=O)Nc2cccc(Cl)c2C)cc1OCC 56.1%
CCOC(=O)Cn1c(N)c(C(=O)OC)sc1=S 57.8%
Cc1cc2cc(CNC(=O)c3cccs3)ccc2[nH]1 60.2%
O=C(NCc1ccco1)c1cc2sccc2n1Cc1ccc(F)cc1 60.8%
O=C(N/N=C/C=C/c1ccccc1)C1CC1(c1ccccc1)c1ccccc1 (configuration not stated) 99.5%
CCC(C)NC(=O)CSC1=Nc2ccccc2C2=NC(CCC(=O)NCc3ccco3)C(=O)N12 (configuration not stated) 67.8%
CC(C)C(=O)Nc1cccc(NC(=S)NC(=O)C(c2ccccc2)c2ccccc2)c1 98.8%
COCC(C)n1c(SCc2ccc(C(=O)OC)o2)nc2ccccc2c1=O (configuration not stated) 52.9%
O=C(Nc1ccc(Br)cc1)C1CCC(=O)N1Cc1ccccc1Cl (configuration not stated) 89.5%
CCOC(=O)c1sc2nc(CSCC(=O)OCc3ccc(C(=O)OC)o3)[nH]c(=O)c2c1C 54.4%
N#Cc1nc(COc2ccc(-c3ccccc3)cc2)oc1NCc1cccnc1 70.7%
Cc1ccc(C)c(NC(=O)C2Cc3ccccc3CN2C(=O)OCc2ccccc2)c1 (configuration not stated) 65%
Cc1c(C#N)c(NC(=O)c2ccccc2)n(Cc2ccccc2)c1C 60.7%
Clc1cccc(N=C2NN=C(c3ccc4c(c3)OCCO4)CS2)c1 77.7%
